AmpC no deterg = AmpC beta-lactamase inhibition without detergent; AmpC nitrocefin hydrolysis, absorbance 480 nm, 0.0001% Triton; Potency, µM (top dose mostly 57.1 µM), without a hit: at the top dose activity change, negative = inhibition, hits mostly inhibitors; 330,000 compounds, 0.52% hits;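 further: plate controls were no compound for no effect and no enzyme for full effect; nearly all actives have a fitted effect of over 20% in size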
Target sequence (P00811 whole entry, looked up): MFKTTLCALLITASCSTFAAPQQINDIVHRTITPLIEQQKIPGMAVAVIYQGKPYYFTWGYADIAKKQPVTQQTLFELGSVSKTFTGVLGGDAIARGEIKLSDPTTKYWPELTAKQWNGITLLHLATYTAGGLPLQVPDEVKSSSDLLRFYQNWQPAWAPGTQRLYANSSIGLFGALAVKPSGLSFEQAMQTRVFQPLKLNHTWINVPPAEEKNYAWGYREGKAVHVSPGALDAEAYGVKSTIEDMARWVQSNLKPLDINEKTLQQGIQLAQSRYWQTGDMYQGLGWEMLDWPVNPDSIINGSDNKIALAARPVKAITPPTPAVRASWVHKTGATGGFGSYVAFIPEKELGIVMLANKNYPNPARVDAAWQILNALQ
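20 mM phosphate pH 7.0 + 0.01% (detergent screen) or 0.0001% Triton X-100; 5.3 nM AmpC reagent; cpd preinc 15 min RT; nitrocefin (800 uM stock) to start; A480 q20 s × 4 min; Activity was normalised to no-enzyme and no-compound control wells.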
AmpC detergent = inhibitors of E. coli AmpC beta-lactamase with detergent; 370,000 compounds, 0.041% hits; AmpC hydrolysis of nitrocefin, absorbance 480 nm, 0.01% Triton; Potency, µM (doses to about 114 µM), for inactives: top-dose activity change, negative = inhibition, most hits filed as inhibitors;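 further: 0% = no-compound wells and -100% = no-enzyme wells; nearly all actives have a fitted effect of over 25% in size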
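20 mM phosphate pH 7.0 + 0.01% (detergent screen) or 0.0001% Triton X-100; 5.3 nM AmpC reagent; cpd preinc 15 min RT; nitrocefin (800 uM stock) to start; A480 q20 s × 4 min; Activity was normalised to no-enzyme and no-compound control wells.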
RE007 growth inh = less growth of the S. pombe RE007 Vpr strain; 360,000 compounds, 0.21% hits; AID 651644; S. pombe RE007 Vpr strain, BacTiter-Glo ATP luminescence, 24 h; Potency, µM (top dose mostly 92.2 µM), inactives show at the top dose activity change, negative = less growth, hits mostly inhibitors; active means well fitted falling curve with a large enough effect; inconclusive means small, poorly fitted or top-dose-only effect; inactive means no such curve, though single readings can be large or run the other way; further: nearly all actives have a fitted effect of over 50% in size
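Fission yeast RE007 carrying one integrated HIV-1 vpr copy, seeded at OD 0.01 in PMG+AL medium with 23 nL pinned compound. Grown 24 h at 30 degrees; viability read by BacTiter-Glo luminescence after 5 min.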
AMA1 RON2 block = disrupts binding of P. falciparum AMA1 to RON2; AlphaScreen AMA1-biotinylated RON2 peptide binding; Potency, µM (highest dose often 58.2 µM), without a hit: at the top dose activity change, negative = inhibition, usual class: inhibitors; 360,000 compounds, 0.2% hits;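 further: 0% = vehicle wells and -100% = peptide control; nearly all actives have a fitted effect of over 45% in size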
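AMA1 (3D7) with his tag at 25 nM final met compounds first, then biotinylated RON2 peptide at 25 nM; detection used donor plus acceptor beads, 10 µg/mL apiece, read by AlphaScreen after 30 min at room temperature.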
Sm TGR block = inhibitors of Schistosoma mansoni thioredoxin glutathione reductase. purified TGR, DTNB reduction, TNB absorbance 405 nm. Potency, µM (series often up to 114 µM), inactives show top-dose activity change, negative = inhibition, usual class: inhibitors. 360,000 compounds, 3% hits; further: nearly all actives have a fitted effect of over 60% in size
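First, TGR (20 nM dispensed) and NADPH were mixed with compound. Second, a 15 min room-temperature incubation followed. Third, further NADPH and then DTNB were added to start the reaction. Finally, TNB absorbance was monitored kinetically.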
Starred values were filed as active, the others as inactive; ? = inconclusive; . = no result shown; [ ] = dose if it differs, or a comment. Shown are actives, neighbours in structure and some others; about 3.2% of the full set was active somewhere. Unless noted, the call rests on the fitted dose curve; in most records, active means well fitted curve in the direction sought with a large enough effect; inconclusive means small, poorly fitted or top-dose-only effect, or another doubt; inactive means no such curve, though single readings can be large; an effect the other way counts as inactive or inconclusive. Unless noted, on the % scale 0 is the no-effect control and ±100 the full control effect; potency means the concentration at half of the fitted maximal effect.

SMILES | AmpC no deterg | AmpC detergent | RE007 growth inh | AMA1 RON2 block | Sm TGR block
COc1ccc(N/C(=C(/C(Cl)=C(Cl)Cl)[N+](=O)[O-])n2nnc3ccccc32)cc1OC | -13% | -15% | . | . | 22µM*
O=C(N/N=C\c1cc(Br)c(Br)o1)c1cncc(Br)c1 | -30% | -10% | -20% | -3% | 0%
CC(C)SC1=NC(C)(C)C=C(/C=C/c2ccc(Cl)cc2Cl)N1 | -11% | 0% | -14% | -7% | 16µM*
O=C(c1ccco1)[C@@H]1[C@@H]2C(=O)N(c3ccc(Br)cc3)C(=O)[C@@H]2C2c3ccccc3C=CN21 (stereo not given in full) | -27% | ? | -23% | 20% | 18µM*
CCc1cccc(CC)c1NC(=O)CN(C)S(=O)(=O)c1ccc2c(c1)n(C)c(=O)c(=O)n2C | . | 5% | . | . | -1%
COc1ccccc1/C=C/c1nc(S(=O)(=O)c2ccccc2)c(NCCN(C)C)o1 | 123% | -14% | -8% | 27% | 22µM*
CC(=O)Nc1cccc2ccc(O)cc12 | . | . | 5% | 0% | .
Clc1ccc(-c2nn3c(-c4ccccc4)nnc3s2)cc1 | -16% | 10% | -3% | 13% | -3%
CCOc1ccc(OCC)c(NS(=O)(=O)c2cc(-c3onc(C)c3C)ccc2OC)c1 | . | 2% | . | . | 16%
CC(=O)c1ccc(NC(=O)COC(=O)c2ccccc2N=Nc2ccc(N(C)C)cc2)cc1 | 13% | 0% | -24% | 11µM* | 3%
CCC(=O)N1CCc2cc(S(=O)(=O)CCC(=O)N3CCN(c4cccc(C)c4C)CC3)ccc21 | . | 3% | . | . | 6%
O=C(Nc1ccccc1F)Nc1cccc2ccc(O)cc12 | -54% | 1% | . | -7% | 32µM*
Cc1cc(NC(=O)CSc2ncnc3sccc23)no1 | -15% | ? | 4% | -4% | 2%
COc1cc2c(cc1OC)CN(Cc1cc(=O)oc3cc(C)c(Cl)cc13)CC2 | 10µM* | -11% | -6% | -4% | -5%
COC(=O)c1ccc(C(=O)OC)c(NC(=O)c2c(-c3ccccc3)noc2C)c1 | . | ? | . | . | -4%
O=C1c2ccccc2NC(c2ccc(Br)o2)N1O (stereo not given) | -16% | -2% | . | . | 11µM*
Cc1nnc(SCC2=C(C(=O)O)N3C(=O)C(NC(=O)COc4ccc(F)cc4)C3SC2)s1 (stereo not given) | 3% | -6% | 2% | 7% | 14µM*
Cc1cc(NC(=O)/C=C/c2ccco2)ccc1NC(=O)c1ccccc1 | -31% | 10% | 9% | -10% | 10µM*
Cc1ccc(-c2nc3ncccn3c2Nc2ccc3c(c2)OCCO3)o1 | -16% | 0% | 10% | 27% | 50µM*
OCCN(CC#CC(O)(c1ccccc1)c1ccccc1)CCO | -4% | 1% | 2% | 27% | 40µM*
Oc1c(Br)cc(Br)c2cccnc12 | . | . | ? | -5% | .
CCCN1CC23C=CC(O2)C(C(=O)O)C3C1=O (stereo not given) | 35µM* | ? | 0% | 0% | -2%
CCCNC(=O)CCCN1C(=O)CCn2nc(-c3cccn3C)cc21 | . | -1% | . | . | 0%
COc1ccc(Cn2c(-c3ccc(OC)cc3)nc3ccccc32)cc1 | 9% | -10% | -13% | 3% | -4%
O=C(NC(=S)N1CCCc2ccccc21)c1ccco1 | -19% | 7% | 13% | 41% | 28µM*
COc1ccc(OC)c(N2Cc3cc(C)c(C)cc3C2)c1 | -2% | 3% | -1% | -9% | 45µM*
Cc1ccc(NC(=O)Cn2cc(S(=O)(=O)c3ccccc3)c(=O)c3cc4c(cc32)OCO4)cc1 | . | -12% | . | . | -19%
CCCCn1nnnc1C(c1ccccc1)N1CCc2ccccc2C1 (stereo not given) | . | . | -3% | 3% | .
CC1CCN(CC(=O)Nc2cccc([N+](=O)[O-])c2)CC1 | -24% | -8% | 6% | -4% | -16%
CCN1CCC(N(Cc2ccc3c(c2)OCO3)C(=O)Nc2cc(F)ccc2F)CC1 | . | -3% | . | . | -9%
